Experimental findings from PubChem BioAssay (NCI) are described below.

The panel holds about 83,000 compounds, 20% with a hit somewhere; the sample as a whole holds those more often.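 In brief: 96-well plates, 48 h treatment, single concentration, percent growth endpoint.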 Unmarked numbers belong to inactive results. The source made the active and inactive calls. Rule for the calls: active = growth percent below 10; inactive = the rest.

Among the test systems are SK-MEL-2 melanoma; EKVX NSCLC; SN12C renal; UO-31 renal; TK-10 renal; ACHN renal; CAKI-1 renal; A498 renal; CCRF-CEM leukemia; MOLT-4 leukemia; RPMI-8226 leukemia; OVCAR-8 ovarian; OVCAR-5 ovarian; OVCAR-4 ovarian; SK-OV-3 ovarian; IGROV1 ovarian; OVCAR-3 ovarian; HS 578T breast; NCI/ADR-RES ovarian; SR leukemia.
What all share (assay): NCI-60 one-dose screen, 48 h (100 = growth as untreated, 0 = no growth, -100 = all killed)
Holding throughout (conditions): 10 µM unless noted

`COc1cc(/C=C/C(=O)c2ccc(O)c(CN3CCN(c4cc5c(cc4F)c(=O)c(C(=O)O)cn5C4CC4)CC3)c2)cc(OC)c1OC`: the growth is 66.2% with SK-MEL-2 melanoma; 49.4% in the assay on EKVX NSCLC; 38.2% in the assay with SN12C renal; 47.4% in the assay with UO-31 renal; 107% with TK-10 renal; 46.1% in the assay on ACHN renal. The growth was 54.7% in the assay on CAKI-1 renal; 93% in the assay with A498 renal; 9.83% (active) in the assay on CCRF-CEM leukemia; 33.3% in the assay on MOLT-4 leukemia; -3.9% (active) in the assay on RPMI-8226 leukemia; 30.8% in the assay with OVCAR-8 ovarian. Further, the growth with OVCAR-5 ovarian was 65.5%; in the assay with OVCAR-4 ovarian, 49.8%; in the assay with SK-OV-3 ovarian, 89.2%; with IGROV1 ovarian it was 55%; in the assay with OVCAR-3 ovarian it was 14%; in the assay with HS 578T breast, 38.1%. Besides, in the assay with NCI/ADR-RES ovarian, the growth was 54.6%.

`CSc1nc(Nc2cccc(NC(=O)CCl)c2)c(C#N)c(-c2cccc([N+](=O)[O-])c2)n1`: the growth in the assay on SK-MEL-2 melanoma was 57.5%; in the assay with EKVX NSCLC, 74.1%; in the assay on SN12C renal, 34%; in the assay on UO-31 renal it was 67.2%; in the assay on TK-10 renal it was 137%; with ACHN renal it was 84.2%. The growth with CAKI-1 renal is 52.2%; with A498 renal it was 96.6%; with CCRF-CEM leukemia, -14.4% (active); in the assay on MOLT-4 leukemia, 1.11% (active); with RPMI-8226 leukemia, -14.1% (active); with OVCAR-8 ovarian it was 37%. The growth is 78.7% in the assay on OVCAR-5 ovarian; 28.7% in the assay with OVCAR-4 ovarian; 95.5% with SK-OV-3 ovarian; 0.383% (active) in the assay with IGROV1 ovarian; 6.67% (active) in the assay on OVCAR-3 ovarian; 52% in the assay with HS 578T breast. For the same molecule, in the assay on NCI/ADR-RES ovarian, the growth is 56.7%.

With `O=C1/C(=C/c2cn(-c3ccccc3)nc2-c2ccccc2)SC(=S)N1CCc1ccccc1`, the growth was 108% in the assay on SK-MEL-2 melanoma; 96.6% in the assay on EKVX NSCLC; 98.6% in the assay with SN12C renal; 88.5% in the assay with UO-31 renal; 106% in the assay with TK-10 renal; 104% with ACHN renal. Besides, the growth is 85.2% with CAKI-1 renal; 95.7% with A498 renal; 102% in the assay with CCRF-CEM leukemia; 99.4% in the assay with MOLT-4 leukemia; 102% in the assay with RPMI-8226 leukemia; 105% with OVCAR-8 ovarian. Besides, the growth in the assay with OVCAR-5 ovarian is 107%; in the assay with OVCAR-4 ovarian, 103%; in the assay on SK-OV-3 ovarian, 109%; in the assay on IGROV1 ovarian, 108%; in the assay with HS 578T breast, 104%; with NCI/ADR-RES ovarian, 107%.

Consider `CCCCn1c(-c2ccc(C(=O)O/N=C(\N)c3ccc4ccccc4c3)cc2)nc(-c2ccccc2)c1-c1ccccc1`, for which the growth with SK-MEL-2 melanoma is 96.4%; with EKVX NSCLC it was 75.7%; in the assay with SN12C renal, 63.5%; with UO-31 renal it was -24.1% (active); in the assay with TK-10 renal, 86.2%; with ACHN renal, -72.7% (active). Moreover, the growth was 32.3% with CAKI-1 renal; 40.8% in the assay on CCRF-CEM leukemia; 62.8% in the assay on MOLT-4 leukemia; 12.1% in the assay on SR leukemia; 67.3% in the assay on RPMI-8226 leukemia; 72.2% in the assay on OVCAR-8 ovarian. For the same molecule, the growth is 79.1% in the assay with OVCAR-5 ovarian; 55.5% in the assay with OVCAR-4 ovarian; 99% in the assay with SK-OV-3 ovarian; -61.9% (active) with IGROV1 ovarian; 71.7% in the assay with OVCAR-3 ovarian; 57.9% in the assay on HS 578T breast. Moreover, the growth with NCI/ADR-RES ovarian is 30.9%.

Take `COc1cccc(/C=C2\Oc3cc(OCCN4CCCC4)ccc3C2=O)c1`: the growth with SK-MEL-2 melanoma was 102%; with EKVX NSCLC it was 89.3%; with SN12C renal, 97.3%; with UO-31 renal, 80.8%; with TK-10 renal, 89.3%; with ACHN renal, 104%. Moreover, the growth was 98.5% with CAKI-1 renal; 71.6% in the assay with CCRF-CEM leukemia; 88.9% in the assay with MOLT-4 leukemia; 22.2% in the assay on SR leukemia; 91.7% with RPMI-8226 leukemia; 98.4% in the assay on OVCAR-8 ovarian. For the same molecule, the growth in the assay with OVCAR-5 ovarian was 100%; in the assay with OVCAR-4 ovarian it was 111%; with SK-OV-3 ovarian, 108%; in the assay on IGROV1 ovarian, 98.6%; in the assay with OVCAR-3 ovarian, 97%; in the assay on HS 578T breast, 91.8%. In the assay on NCI/ADR-RES ovarian, the growth was 93.8%.

Consider `COc1cccc(Nc2nc(SC)nc(-c3cccc([N+](=O)[O-])c3)c2C#N)c1`, for which the growth in the assay on SK-MEL-2 melanoma is 96.3%; in the assay on EKVX NSCLC it was 64.7%; in the assay with SN12C renal, 68.8%; in the assay on UO-31 renal it was 26.7%; in the assay on TK-10 renal, 75.8%; in the assay on ACHN renal, 23.9%. Also, the growth with CAKI-1 renal is 60.1%; in the assay with A498 renal it was 78.5%; in the assay on CCRF-CEM leukemia, 99.6%; with MOLT-4 leukemia, 98.2%; with RPMI-8226 leukemia, 95%; with OVCAR-8 ovarian it was 36.4%. Besides, the growth in the assay with OVCAR-5 ovarian is 81.6%; with OVCAR-4 ovarian, -1.38% (active); in the assay with SK-OV-3 ovarian it was 31.3%; in the assay with IGROV1 ovarian, 74.7%; in the assay with OVCAR-3 ovarian it was 51.8%; in the assay on HS 578T breast, 45%. Moreover, in the assay on NCI/ADR-RES ovarian, the growth was 70.2%.

`O=C1NC(=S)N[C@H]1CC(=O)n1cnc2ccccc21`: the growth is 104% in the assay on SK-MEL-2 melanoma; 90.5% in the assay on EKVX NSCLC; 95.4% with SN12C renal; 75.5% in the assay with UO-31 renal; 112% with TK-10 renal; 95.3% in the assay on ACHN renal. For the same molecule, the growth with CAKI-1 renal was 88.7%; in the assay with A498 renal it was 80.3%; with CCRF-CEM leukemia, 112%; in the assay on MOLT-4 leukemia, 108%; in the assay with RPMI-8226 leukemia it was 115%; in the assay on OVCAR-8 ovarian it was 104%. Also, the growth with OVCAR-5 ovarian is 100%; in the assay on OVCAR-4 ovarian, 107%; in the assay with SK-OV-3 ovarian it was 111%; in the assay on IGROV1 ovarian, 96.5%; in the assay with OVCAR-3 ovarian it was 110%; in the assay with HS 578T breast, 99.1%. In the assay on NCI/ADR-RES ovarian, the growth is 96.5%.

As for `CC1=C[C@H]2c3c(c(O)c(O)c4oc5c(C)cccc5c(=O)c34)[C@H](c3cc(O)c(O)c4oc5c(C)cccc5c(=O)c34)[C@H]2C(C)(C)C1`, the growth in the assay with SK-MEL-2 melanoma is 20.9%; in the assay on EKVX NSCLC, 23.5%; with SN12C renal, 10.6%; in the assay with UO-31 renal, -27.2% (active); in the assay on TK-10 renal it was 31.2%; with ACHN renal, 12.2%. Besides, the growth was 12.5% with CAKI-1 renal; 10.8% in the assay on CCRF-CEM leukemia; 3.99% (active) with MOLT-4 leukemia; 3.62% (active) in the assay with SR leukemia; 23.4% with RPMI-8226 leukemia; 18.1% with OVCAR-8 ovarian. In addition, the growth in the assay with OVCAR-5 ovarian is 30.4%; in the assay on OVCAR-4 ovarian, 11.3%; in the assay on SK-OV-3 ovarian it was 19.1%; with IGROV1 ovarian, 1.21% (active); with OVCAR-3 ovarian, 13.8%; in the assay on HS 578T breast, -6.09% (active). Moreover, the growth in the assay on NCI/ADR-RES ovarian was 4.23% (active).
